Test [1] is described as follows: viability loss in pontine glioma line – cell-based, SU-DIPG-XVII, MIPE5.0, CellTiter-Glo, qHTS, dose response (AID 1347060).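 As to AC50: cells exposed to compound for 48 hours before viability readout.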 The note with it: CellTiter-Glo ATP luminescence. (Cellular ATP, detected with luciferase, serves as a proxy for viable cell number.)
Test [2] can be described thus: viability loss in pontine glioma line – cell-based, SU-DIPG-XIII, MIPE5.0, CellTiter-Glo, qHTS, dose response (AID 1347064; cut-off not given, nearly all actives have AC50 up to about 23 µM;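 as to AC50: cells exposed to compound for 48 hours before the viability read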). The conditions noted are these: CellTiter-Glo ATP luminescence.
Test [3] in a line: viability loss in pontine glioma line – cell-based, SU-DIPG-XXV, MIPE5.0, CellTiter-Glo, qHTS, dose response (AID 1347065).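 Also: cells exposed to compound for 48 hours before ATP readout.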 The conditions noted are these: CellTiter-Glo ATP luminescence.
A short description of test [4]: JHH-DIPG-1 glioma cell viability, MIPE5.0 library, CellTiter-Glo luminescence, qHTS (AID 1347067).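 Also: cells exposed to compound for 48 hours before readout.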 The note with it: JHH-DIPG-1 glioma viability, CellTiter-Glo ATP luminescence.
A short description of test [5]: growth inhibition of DIPG cells – cell-based, MIPE5.0 library, qHTS (AID 1347068; cut-off not given, nearly all actives have IC50 up to about 30 µM;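 as to IC50: cells exposed to compound for 48 hours before viability readout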). The conditions noted are these: SU-DIPG-XXV viability. On the technique in general: Quantitative high-throughput screening tests each substance at several concentrations.

The AC50 is the concentration giving half of the maximal activity seen. One may read the IC50 as the point on the concentration scale where inhibition reaches its midpoint.

Structures are written as SMILES. Several values for one entry are separate records, joined by “and”; a condition that tells them apart may be missing. Equal entries are not always repeated. Inconclusive results are not listed. Activity calls are given as the source filed them. Unless noted, the limit is not given here; nearly all actives have AC50 up to about 26 µM.

Regarding `CCCCNc1ncc2c(-c3ccc(CN4CCN(C)CC4)cc3)cn(C3CCC(O)CC3)c2n1` (stereo not given), the AC50 in test [1] is 1.48 µM (active) and 1.32 µM (active); in test [2] it was 2.35 µM (active) and 1.86 µM (active); in test [3] it was 742 nM (active) and 934 nM (active); in test [4], 3.32 µM (active) and 2.95 µM (active). In test [5], the 50% inhibitory concentration (IC50) is 3.32 µM (active).
For the molecule `O=C(COCC(=O)N1CCN(C(c2ccccc2)c2ccccc2)CC1)Nc1ccc(Cl)cc1C(=O)O`, the call in test [1], in test [2], in test [3], in test [4] and in test [5] was inactive.
Take `O=C([C@@H](Cc1cccc(C(F)(F)F)c1)NS(=O)(=O)c1cc(F)c2c(c1)CCNC2)N1CCCC1`: the outcome in test [1], in test [2], in test [3], in test [4] and in test [5] was inactive.
For `COc1cc(F)c(F)c(Nc2ccc(I)cc2F)c1NS(=O)(=O)C1(C[C@H](O)CO)CC1`, the AC50 was 417 nM (active) in test [1], 0.235 µM (active) in test [2], 590 nM (active) in test [3] and 0.209 µM (active) in test [4]. Moreover, the IC50 in test [5] was 2.63 µM (active).
For the molecule `CCC(C)CNCC(=O)N1CCc2sccc2C1c1cccc(C)n1` (stereo not given), the molecule was called inactive in test [1], in test [2], in test [3], in test [4] and in test [5].
Regarding `C[C@@H]1N=C(N)NC(N(C)C)=N1`, the result in test [1], in test [2], in test [3], in test [4] and in test [5] was inactive.
With `O=C1CC[C@H](N2Cc3c(OCc4ccc(CN5CCOCC5)cc4)cccc3C2=O)C(=O)N1`, the call in test [1], in test [2], in test [3], in test [4] and in test [5] was inactive.
For `O=C1Cc2cc(C(=O)NC3C[C@H]4CC[C@@H](C3)N4S(=O)(=O)CC3CCN(CCCC(F)(F)F)CC3)c(Cl)cc2N1` (stereo not given in full), the call in test [1], in test [2], in test [3], in test [4] and in test [5] was inactive.
On to `CCN(C(=O)c1ccccc1OC)c1cc2c(cc1N1CCNC[C@H]1C)n(C)c(=O)n2C`, for which the result in test [1], in test [2], in test [3], in test [4] and in test [5] was inactive.
Take `CNC(=O)c1ccccc1Nc1nc(Nc2ccc3c(c2OC)CCC[C@@H](N2CCN(CCO)CC2)C3)ncc1Cl`: the AC50 was 2350 nM (active) in test [1], 1.48 µM (active) in test [2], 833 nM (active) in test [3] and 5.9 µM (active) in test [4]. In test [5], the IC50 is 11.8 µM (active).
In the case of `CC(=O)c1ccc2c(c1)c1cc(C(C)=O)ccc1n2CCNC(C)C`, the AC50 was 2950 nM (active) in test [1], 4.68 µM (active) in test [2], 3320 nM (active) in test [3] and 2.63 µM (active) in test [4]. The IC50 in test [5] was 5.9 µM (active).
As to `COC(=O)N1CC2(CC2)C[C@H](C(=O)NO)[C@H]1C(=O)N1CCN(c2ccccc2)CC1`, the result in test [1], in test [2], in test [3], in test [4] and in test [5] was inactive.
In the case of `COc1cc(C(=O)NC2CCN(C)CC2)c(F)cc1Nc1ncc2c(n1)N(C1CCCC1)CC(F)(F)C(=O)N2C`, the AC50 in test [1] was 93.4 nM (active); in test [2], 1.86 µM (active); in test [3], 118 nM (active); in test [4], 20.9 µM (active). For the same molecule, the IC50 in test [5] is 4.17 µM (active).
The corresponding values for `COc1ccc(S(=O)(=O)N2CCc3cccc(-c4ccncc4)c32)cc1` are 468 nM (active), 0.295 µM (active), 332 nM (active), 0.332 µM (active) and 0.833 µM (active).
For the molecule `CN[C@@H]1[C@@H](O)[C@@H](O[C@@H]2[C@@H](O)[C@H](O[C@H]3O[C@H](CN)[C@@H](O)[C@H](O)[C@H]3O)[C@@H](N)C[C@H]2NC(=O)C(O)CN)OC[C@]1(C)O` (stereo not given in full), the result in test [1], in test [2], in test [3], in test [4] and in test [5] was inactive.
Turning to `CS(=O)(=O)N1CCC(NC(=O)c2[nH]ncc2NC(=O)c2c(Cl)cccc2Cl)CC1`, the AC50 in test [1] is 3320 nM (active); in test [2] it was 4.17 µM (active); in test [3], 4170 nM (active); in test [4], 4.17 µM (active). In addition, the IC50 in test [5] is 4.68 µM (active).
For the molecule `OC1CCC(Oc2cccc3cnc(Nc4ccc5nc[nH]c5c4)nc23)CC1` (stereo not given), the AC50 in test [1] is 833 nM (active); in test [2] it was 2.09 µM (active); in test [3], 661 nM (active); in test [4], 1.32 µM (active). The IC50 in test [5] is 1.05 µM (active).
With `C[C@@H]1CCN(C(=O)N2CCCC2)C[C@@H]1N(C)c1ncnc2[nH]ccc12`, the outcome in test [1], in test [2], in test [3], in test [4] and in test [5] was inactive.
Turning to `CC(=O)c1cnc2ccc(-c3cc(Cl)c(O)c(Cl)c3)nc2c1NC1CCC(CN(C)C)CC1` (stereo not given), the AC50 in test [1] is 191 nM (active); in test [2], 0.171 µM (active); in test [3], 121 nM (active); in test [4], 0.303 µM (active). For the same molecule, the IC50 in test [5] is 0.191 µM (active).
Consider `COc1c(Nc2ncc(Cl)c(N[C@H]3[C@H](C(N)=O)[C@@H]4C=C[C@@H]3C4)n2)ccc2c1CCC(N1CCOCC1)CC2` (stereo not given in full), for which the AC50 in test [1] is 4170 nM (active); in test [2] it was 4.17 µM (active); in test [3], 2950 nM (active); in test [4], 8.33 µM (active). The IC50 in test [5] is 5.9 µM (active).
The corresponding values for `CN1CCN(c2ccc3nc(-c4cc(C(C)(C)C)c(OCCCC(=O)NCCCN=[N+]=[N-])c(C(C)(C)C)c4)[nH]c3c2)CC1` are 10500 nM (active), 13.2 µM (active), 7420 nM (active), 11.8 µM (active) and 9.34 µM (active).

Source of the values: PubChem BioAssay.
